Assay outcomes from PubChem BioAssay.
MPTP block: blocks calcium-induced mitochondrial swelling; isolated mouse mitochondria, Ca2+ swelling absorbance, 30 min; inhibition, % at 10 µM; actives 1.4% (n = 360,000); AID 602449;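 active = inhibition of 50% or more, scaled per plate between neutral and stimulator controls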
Mdm2 MdmX PPI: human Mdm2/MdmX binding inhibition. inhibition, % at 8 µM. actives 3% (n = 330,000). O15151+Q00987. SaOS-2 split-luciferase Mdm2/MdmX complementation, luminescence;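 active = inhibition of at least 50% at 8 µM in the primary screen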
Target sequence (O15151 whole entry, looked up): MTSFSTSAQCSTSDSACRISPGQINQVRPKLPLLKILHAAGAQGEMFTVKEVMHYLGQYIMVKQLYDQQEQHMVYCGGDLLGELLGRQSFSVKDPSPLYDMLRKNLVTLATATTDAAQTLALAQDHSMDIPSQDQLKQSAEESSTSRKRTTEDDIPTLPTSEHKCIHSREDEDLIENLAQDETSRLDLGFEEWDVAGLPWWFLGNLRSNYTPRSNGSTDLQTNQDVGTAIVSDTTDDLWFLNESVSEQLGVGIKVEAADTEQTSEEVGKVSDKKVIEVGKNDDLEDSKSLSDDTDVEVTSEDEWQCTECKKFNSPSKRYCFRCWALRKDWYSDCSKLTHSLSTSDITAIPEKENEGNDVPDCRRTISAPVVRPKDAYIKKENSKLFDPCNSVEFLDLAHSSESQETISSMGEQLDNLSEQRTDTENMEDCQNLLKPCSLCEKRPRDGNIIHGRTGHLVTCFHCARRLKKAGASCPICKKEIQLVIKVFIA
Target sequence (Q00987 whole entry, looked up): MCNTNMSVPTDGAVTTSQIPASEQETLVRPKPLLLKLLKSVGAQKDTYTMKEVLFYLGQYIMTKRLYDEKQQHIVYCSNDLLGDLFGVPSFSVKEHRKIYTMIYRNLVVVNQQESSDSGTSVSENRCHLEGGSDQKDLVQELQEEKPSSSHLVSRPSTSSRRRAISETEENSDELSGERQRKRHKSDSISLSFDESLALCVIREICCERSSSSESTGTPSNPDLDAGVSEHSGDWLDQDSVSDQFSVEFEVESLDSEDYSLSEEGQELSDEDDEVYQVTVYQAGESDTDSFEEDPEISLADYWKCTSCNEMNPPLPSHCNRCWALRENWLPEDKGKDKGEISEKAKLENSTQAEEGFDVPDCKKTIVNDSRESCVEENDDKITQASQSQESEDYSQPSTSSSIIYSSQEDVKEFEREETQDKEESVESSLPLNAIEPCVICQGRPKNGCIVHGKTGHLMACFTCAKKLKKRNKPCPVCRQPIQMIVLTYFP
TIM10 inh: growth inhibitors of TIM10 yeast strain; S. cerevisiae TIM10 strain growth, BacTiter-Glo luminescence, 24 h; inhibition, % at 10 µM; actives 1.4% (n = 330,000);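 active = inhibition of 40% or more at the single tested concentration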;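 note: wild-type TIM10 isogenic control strain grown at permissive 25 °C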
tim10-1 inh: growth inhibitors of tim10-1 mutant yeast; inhibition, % at 20 µM; actives 2.2% (n = 330,000); S. cerevisiae tim10-1 ts strain growth, BacTiter-Glo, 24 h; AID 463190;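 active = inhibition of at least 40%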;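 note: mutant grown at 25 °C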
tim23-1 inh: growth inhibitors of tim23-1 mutant yeast; S. cerevisiae tim23-1 growth, BacTiter-Glo luminescence, 24 h; inhibition, % at 20 µM; actives 1.3% (n = 330,000);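 active = growth inhibition of the mutant yeast at or above 50%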;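 note: temperature-sensitive mutant grown at 25 °C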
tim10-1 conf: tim10-1 yeast growth inhibition, confirmed. shares compounds with tim10-1 inh. S. cerevisiae tim10-1 ts strain growth, BacTiter-Glo, 24 h. inhibition, % at 20 µM. actives 56% (n = 7,400). AID 463213;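 active = inhibition of yeast growth at or above a set limit in either of two repeat tests at 20 µM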;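 note: tim10-1 mutant grown at permissive 25 °C to find synthetic lethal compounds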
tim10 confirm: TIM10 yeast growth inhibition, confirmed. inhibition, % at 10 µM. shares compounds with TIM10 inh. S. cerevisiae tim10 strain growth, BacTiter-Glo luminescence, 24 h. actives 63% (n = 4,600);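 active = inhibition of yeast growth at or above a set limit in either of two replicates at 10 µM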; note: this counterscreen used the strain with wild-type TIM10
tim23-1 conf: tim23-1 yeast growth inhibition, confirmed | S. cerevisiae tim23-1 growth, BacTiter-Glo luminescence, 24 h | shares compounds with tim23-1 inh | actives 83% (n = 4,400) | inhibition, % at 20 µM;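 active = inhibition above about 39% in either of two replicate wells at 20 µM, limit read from the data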;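 note: temperature-sensitive tim23-1 mutant grown at 25 °C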
Mdm2-MdmX conf: human Mdm2/MdmX binding inhibition, confirmed. shares compounds with Mdm2 MdmX PPI. luminescent assay. inhibition, % at 8 µM. actives 55% (n = 10,000); in the data active = inhibition above about 40%
FLuc counter: counter-screen for Mdm2/MdmX inhibitors: full-length luciferase. shares compounds with Mdm2 MdmX PPI. SaOS-2 full-length luciferase counterscreen, luminescence. inhibition, % at 8 µM. actives 77% (n = 6,200). AID 504607;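 active = mean inhibition at 8 µM reaching about 37%, which flags the compound as non-specific, limit read from the data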;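 note: p53-null SaOS-2 cells with luciferase driven by a doxycycline-inducible promoter; compound on cells about two nights before reading with doxycycline added after day one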
Hits are given with their value. An excerpt weighted towards active compounds, which were near 6.3% of everything screened.

How did COc1cccc(C2C3=C(CC(C)(C)CC3=O)Nc3cc(OC)c(OC)cc32)c1 (stereo unspecified) do in these assays?
MPTP block: inactive; Mdm2 MdmX PPI: inactive; TIM10 inh: inactive; tim10-1 inh: inactive; tim23-1 inh: inactive

How did CC(N)c1csc(Nc2ncccn2)n1 (stereo unspecified) do in these assays?
MPTP block: inactive

How did COc1ccc(C(=O)Nc2ccncc2)cc1OC do in these assays?
MPTP block: inactive; Mdm2 MdmX PPI: inactive; TIM10 inh: inactive; tim10-1 inh: inactive; tim23-1 inh: inactive

What do the screens show for `CN(Cc1cn(Cc2cccc(C(F)(F)F)c2)nn1)C1CN(Cc2cn(Cc3cccc(C(F)(F)F)c3)nn2)S(=O)(=O)C1` (stereo unspecified)?
MPTP block: inactive

What do the screens show for `COC(=O)C[C@@H]1C=C[C@@H](NC(=O)C2CCC2)[C@@H](CO)O1`?
MPTP block: inactive

What do the screens show for `CCc1ccc(/C=C/c2c([N+](=O)[O-])c(=O)n(C)c(=O)n2C)cc1`?
MPTP block: inactive; Mdm2 MdmX PPI: 64.0; TIM10 inh: inactive; tim10-1 inh: 40.2; tim23-1 inh: inactive; tim10-1 conf: 34.6; Mdm2-MdmX conf: 43.5; FLuc counter: 39.8

Results for COc1ccc(C)cc1NC(=O)CC(O)(C(F)(F)F)C(F)(F)F ?
MPTP block: inactive; Mdm2 MdmX PPI: inactive; TIM10 inh: inactive; tim10-1 inh: inactive; tim23-1 inh: inactive

How did CCCNC(=O)C1(C)CCCN(C(=O)COc2ccc(Cl)cc2Cl)C1 (stereo unspecified) do in these assays?
MPTP block: inactive

How did CCCCCCCCn1c2c(c(=N)c3ccccc31)CCC2 do in these assays?
MPTP block: inactive; Mdm2 MdmX PPI: 85; TIM10 inh: inactive; tim10-1 inh: 60; tim23-1 inh: 66; tim10-1 conf: 51; tim23-1 conf: 63; Mdm2-MdmX conf: 86; FLuc counter: inactive

Results for CCCCCCCCCCCCCCCC[N+](C)(C)CCN(Cc1ccc(OC)cc1)c1ncccn1 ?
MPTP block: inactive; Mdm2 MdmX PPI: 100; TIM10 inh: 95; tim10-1 inh: 97; tim23-1 inh: 93; tim10-1 conf: 98; tim10 confirm: 99; tim23-1 conf: 96; Mdm2-MdmX conf: 96; FLuc counter: inactive

What do the screens show for `N#Cc1c(-c2ccc3c(c2)OCO3)cc[nH]c1=O`?
MPTP block: inactive; Mdm2 MdmX PPI: inactive; TIM10 inh: inactive; tim10-1 inh: inactive; tim23-1 inh: inactive

Results for COc1ccccc1CN1CCc2c([nH]c3ccccc23)C1 ?
MPTP block: inactive; Mdm2 MdmX PPI: inactive; TIM10 inh: inactive; tim10-1 inh: inactive; tim23-1 inh: inactive

How did NCCN1CCN(CC(=O)N2c3ccccc3C(=O)Nc3cccnc32)CC1 do in these assays?
MPTP block: inactive; Mdm2 MdmX PPI: inactive; TIM10 inh: inactive; tim10-1 inh: inactive; tim23-1 inh: inactive

Results for CN1Cc2c(N3CCOCC3)nc3sc(C(=O)c4ccc(Br)cc4)c(N)c3c2CC1(C)C ?
MPTP block: inactive; Mdm2 MdmX PPI: 90.6; TIM10 inh: inactive; tim10-1 inh: 57.7; tim23-1 inh: 57.8; tim10-1 conf: inactive; tim23-1 conf: 52.6; Mdm2-MdmX conf: 61.2; FLuc counter: 84.4

Results for S=C(NNc1ccc2ccccc2c1)NC1CCCCC1 ?
MPTP block: inactive; Mdm2 MdmX PPI: 64; TIM10 inh: 51; tim10-1 inh: 49; tim23-1 inh: 52; tim10-1 conf: 53; tim10 confirm: 56; tim23-1 conf: 52; Mdm2-MdmX conf: 55; FLuc counter: inactive

What do the screens show for `O=S1(=O)CC(N2CCSCC2)CN1Cc1cn(Cc2ccc(Cl)cc2)nn1` (stereo unspecified)?
MPTP block: inactive

Results for CCCCCCCCCCCCCCCC[n+]1cccc(C(=O)N(CC)CC)c1 ?
MPTP block: inactive; Mdm2 MdmX PPI: 77; TIM10 inh: inactive; tim10-1 inh: 96; tim23-1 inh: 60; tim10-1 conf: 94; tim23-1 conf: 79; Mdm2-MdmX conf: 66; FLuc counter: inactive

How did O=S1(=O)N[C@@H](Cc2ccccc2)COc2cccc(N3CCC[C@H]3CO)c21 do in these assays?
MPTP block: inactive

What do the screens show for `O=C(O)c1ccc(N=Nc2c(O)[nH]c3ccccc23)cc1`?
MPTP block: inactive; Mdm2 MdmX PPI: inactive; TIM10 inh: inactive; tim10-1 inh: inactive; tim23-1 inh: inactive

Results for COc1ccccc1C(O)c1ncc(-c2ccccc2C)[nH]1 (stereo unspecified) ?
MPTP block: inactive

Results for C=CCc1cccc(/C=N/NC(=O)c2ccc3nc[nH]c3c2)c1O ?
MPTP block: inactive; Mdm2 MdmX PPI: 67; TIM10 inh: inactive; tim10-1 inh: 44; tim23-1 inh: inactive; tim10-1 conf: inactive; Mdm2-MdmX conf: 52; FLuc counter: inactive

How did COc1cccc(/C=C2\SC(=S)N(CCCC(=O)N(CCO)c3ccccc3)C2=O)c1 do in these assays?
MPTP block: inactive; Mdm2 MdmX PPI: 99; TIM10 inh: inactive; tim10-1 inh: 44; tim23-1 inh: 50; tim10-1 conf: inactive; tim23-1 conf: 54; Mdm2-MdmX conf: 60; FLuc counter: inactive

What do the screens show for `Cc1cccc(NC(=O)c2cc([N+](=O)[O-])ccc2N2CCOCC2)c1C`?
MPTP block: inactive

What do the screens show for `O=C(Nc1ccccc1N1CCOCC1)c1ccc([N+](=O)[O-])o1`?
MPTP block: inactive; Mdm2 MdmX PPI: inactive; TIM10 inh: 90; tim10-1 inh: 80; tim23-1 inh: 70; tim10-1 conf: 80; tim10 confirm: 94; tim23-1 conf: 71

Results for Nc1nnnn1/N=C/C(Br)=C/c1ccccc1 ?
MPTP block: inactive; Mdm2 MdmX PPI: 100; TIM10 inh: 55; tim10-1 inh: 46; tim23-1 inh: inactive; tim10-1 conf: 48; tim10 confirm: 53; Mdm2-MdmX conf: 93; FLuc counter: 50

How did COc1ccc(NC(=O)/C(Cl)=C(/Cl)S(=O)Cc2ccccc2)cn1 (stereo unspecified) do in these assays?
MPTP block: inactive; Mdm2 MdmX PPI: 97.6; TIM10 inh: 69.2; tim10-1 inh: 48.6; tim23-1 inh: 86.4; tim10-1 conf: 33.7; tim10 confirm: 83.9; tim23-1 conf: inactive; Mdm2-MdmX conf: 98.8; FLuc counter: inactive

How did CCC(=O)NC(c1cc(Cl)c2cccnc2c1O)C1CC1 (stereo unspecified) do in these assays?
MPTP block: inactive; Mdm2 MdmX PPI: 53; TIM10 inh: inactive; tim10-1 inh: 40; tim23-1 inh: 58; tim10-1 conf: inactive; tim23-1 conf: 58; Mdm2-MdmX conf: 47; FLuc counter: inactive
